Assay [1] can be described thus: CCTE_Mundy_HCI_Cortical_NOG_BPCount: CCTE's Neurite Outgrowth Assay in rat cortical cells for Branch Point Count, Mundy Lab (AID 2284237).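 On AC50: branch points counted about two days after chemical exposure.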 The gist of the method:
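Measured 50.33 h after dosing, this morphology endpoint uses rat primary cortical cultures labelled for betaIII-tubulin. Branch points are quantified by high-content imaging, with DMSO as negative control and baseline.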

Read-out in assay [2]: Collagen I, COL1A1 (gene 1277)
The assay can be described thus: BSK_MyoF_CollagenI: BioMAP Diversity Plus: MyoF Assay for Collagen I Biomarker Activity (AID 2284238). The following applies: primary human lung fibroblasts. The gist of the method: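 Primary human lung fibroblasts (MyoF system) treated 24 h; Collagen I quantified by ELISA and fitted in positive direction against DMSO. Parallel SRB total-protein staining assessed overt cytotoxicity.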

The nature of assay [3]: CCTE_Mundy_HCI_Cortical_Synap_Neur_Matur_NeuronCount: CCTE's Synaptogenesis and Neurite Maturation Assay in rat cortical cells for Neuron Count, Mundy Lab (AID 2284242; active means hit-call score of the fitted dose curve at least 0.9, where 1 is the maximum;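 further: hits reduce neuron count versus DMSO baseline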). The gist of the method: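 Measured at DIV 12: fluorescently labelled neurons (Hoechst nuclei, MAP2) in rat primary cortical cultures, counted by high-content imaging. AraC suppressed glia from DIV 5; DMSO served as negative control.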

Read-out in assay [4]: Interleukin 17F (IL17F), IL17F (gene 112744)
As to the kind of experiment: BSK_BT_xIL17F: BioMAP Diversity Plus: BT Assay for Interleukin 17F (IL17F) Biomarker Activity (AID 2284243). The following applies: primary human B cells with PBMC. The gist of the method: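 Human PBMC co-cultured with B cells, compound exposure 24 h; secreted IL-17F quantified by Luminex xMAP, referenced to DMSO control. PBMC viability measured in parallel by Alamar Blue reduction.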

Read-out in assay [5]: Actin alpha 1 (ACTA1), ACTA1 (gene 58)
The assay can be described thus: BSK_MyoF_ACTA1: BioMAP Diversity Plus: MyoF Assay for Actin alpha 1 (ACTA1) Biomarker Activity (AID 2284244). The following applies: primary human lung fibroblasts. The gist of the method: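 MyoF fibroblast system (human lung); a-SMA quantified via ELISA at 24 h; DMSO-normalised, gain-of-signal endpoint.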

Read-out in assay [6]: Interleukin 2 (IL2), IL2 (gene 3558)
As to the kind of experiment: BSK_BT_xIL2: BioMAP Diversity Plus: BT Assay for Interleukin 2 (IL2) Biomarker Activity (AID 2284245). Conditions: primary human B cells with PBMC. The gist of the method: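 Co-cultures of primary human B cells and PBMC are treated with chemical and sampled at 24 h. IL-2 secretion is quantified by Luminex xMAP, with DMSO-treated wells as baseline.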

Read-out in assay [7]: Collagen IV, COL4A1 (gene 1282)
As to the kind of experiment: BSK_MyoF_CollagenIV: BioMAP Diversity Plus: MyoF Assay for Collagen IV Biomarker Activity (AID 2284247). Conditions: primary human lung fibroblasts. The gist of the method: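 Lung fibroblasts (human primary) treated with chemicals were assayed after 24 h for Collagen IV using an ELISA, with DMSO serving as negative control and baseline for a positive-direction fit.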

Read-out in assay [8]: Plasminogen activator inhibitor-1 (PAI1), SERPINE1 (gene 5054)
The assay can be described thus: BSK_MyoF_PAI1: BioMAP Diversity Plus: MyoF Assay for Plasminogen activator inhibitor-1 (PAI1) Biomarker Activity (AID 2284256).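 On outcome: PAI-1 read 24 h after compound addition.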 Conditions: primary human lung fibroblasts. The gist of the method:
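Primary human lung fibroblasts treated with chemical for 24 h; PAI-1 levels quantified by ELISA relative to DMSO. Cytotoxicity was assessed in parallel cultures by SRB total-protein staining (0.1% SRB after 10% TCA fixation, 560 nm).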

Read-out in assay [9]: Monokine induced gamma interferon (MIG), CXCL9 (gene 4283)
As to the kind of experiment: BSK_KF3CT_MIG: BioMAP Diversity Plus: KF3CT Assay for Monokine induced gamma interferon (MIG) Biomarker Activity (AID 2284248). The following applies: primary human keratinocytes with fibroblasts. The gist of the method: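 Human keratinocyte–foreskin fibroblast co-culture; MIG measured by ELISA 24 h after chemical dosing, fitted upward versus DMSO. Cytotoxicity was assessed in parallel cultures by SRB total-protein staining read at 560 nm.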

Read-out in assay [10]: Vascular cell adhesion molecule 1 (VCAM1), VCAM1 (gene 7412)
The assay can be described thus: BSK_BF4T_VCAM1: BioMAP Diversity Plus: BF4T Assay for Vascular cell adhesion molecule 1 (VCAM1) Biomarker Activity (AID 2284249). Conditions: primary human bronchial epithelial cells with fibroblasts. The gist of the method:
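Cell-surface VCAM-1 quantified by ELISA after 24 h chemical exposure of human bronchial epithelial/dermal fibroblast co-cultures, with SRB staining in parallel wells for cytotoxicity; DMSO baseline, positive-direction fitting.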

Read-out in assay [11]: Collagen I, COL1A1 (gene 1277)
As to the kind of experiment: BSK_hDFCGF_CollagenI: BioMAP Diversity Plus: hDFCGF Assay for Collagen I Biomarker Activity (AID 2284250). Conditions: primary human foreskin fibroblasts. The gist of the method:
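Readout: Collagen I by ELISA after 24 h compound treatment of primary human foreskin fibroblasts. Endpoint analysed for increases relative to DMSO; total protein by SRB in parallel wells flagged cytotoxicity.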

Read-out in assay [12]: Interferon-inducible T-cell alpha chemoattractant (ITAC), CXCL11 (gene 6373)
As to the kind of experiment: BSK_hDFCGF_ITAC: BioMAP Diversity Plus: hDFCGF Assay for Interferon-inducible T-cell alpha chemoattractant (ITAC) Biomarker Activity (AID 2284251). Conditions: primary human foreskin fibroblasts. The gist of the method: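 I-TAC levels were read by ELISA on human dermal foreskin fibroblast primary cultures 24 h after dosing, analysed against DMSO in the positive direction. Cytotoxicity was assessed alongside by sulforhodamine B total-protein staining.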

Read-out in assay [13]: Plasminogen activator inhibitor-1 (PAI1), SERPINE1 (gene 5054)
The assay can be described thus: BSK_KF3CT_PAI1: BioMAP Diversity Plus: KF3CT Assay for Plasminogen activator inhibitor-1 (PAI1) Biomarker Activity (AID 2284252). Conditions: primary human keratinocytes with fibroblasts. The gist of the method: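 In this co-culture of primary human keratinocytes and foreskin fibroblasts, PAI-1 was measured by ELISA at 24 h and fitted upward from DMSO.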

Read-out in assay [14]: Monocyte Chemoattractant Protein-1 (MCP1), CCL2 (gene 6347)
As to the kind of experiment: BSK_IMphg_MCP1: BioMAP Diversity Plus: IMphg Assay for Monocyte Chemoattractant Protein-1 (MCP1) Biomarker Activity (AID 2284253). The following applies: primary human endothelial cells with macrophages. The gist of the method: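 ELISA readout of MCP-1 at 24 hours in IMphg co-cultures of venular endothelial cells and macrophages, normalised to DMSO; parallel cultures stained with sulforhodamine B for overt cytotoxicity.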

Read-out in assay [15]: Interleukin-8 (IL8), CXCL8 (gene 3576)
The assay can be described thus: BSK_KF3CT_IL8: BioMAP Diversity Plus: KF3CT Assay for Interleukin-8 (IL8) Biomarker Activity (AID 2284254). The following applies: primary human keratinocytes with fibroblasts. The gist of the method:
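Human keratinocyte/foreskin fibroblast co-culture dosed 24 h; IL-8 measured by ELISA relative to DMSO. Parallel cultures stained with SRB for total protein to flag cytotoxicity.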

Read-out in another assay: CD69, CD69 (gene 969)
As to the kind of experiment: BSK_IMphg_CD69: BioMAP Diversity Plus: IMphg Assay for CD69 Biomarker Activity (AID 2284257). Conditions: primary human endothelial cells with macrophages. The gist of the method:
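Readout is ELISA for CD69 in primary human venular endothelial cell/macrophage co-culture, taken at 24 h post-dosing. SRB staining of parallel cultures gauged overt cytotoxicity; signal increase versus DMSO defined activity.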

Read-out in assay [16]: Eotaxin 3, CCL26 (gene 10344)
The assay can be described thus: BSK_BF4T_Eotaxin3: BioMAP Diversity Plus: BF4T Assay for Eotaxin 3 Biomarker Activity (AID 2284258). The following applies: primary human bronchial epithelial cells with fibroblasts. The gist of the method: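 ELISA measurement of Eotaxin-3 after 24 h chemical exposure in a bronchial epithelial/dermal fibroblast co-culture, with DMSO as baseline. Parallel SRB staining (0.1% SRB after 10% TCA fixation, 560 nm) flagged overt cytotoxicity.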

Read-out in assay [17]: Monocyte Chemoattractant Protein-1 (MCP1), CCL2 (gene 6347)
The assay can be described thus: BSK_BF4T_MCP1: BioMAP Diversity Plus: BF4T Assay for Monocyte Chemoattractant Protein-1 (MCP1) Biomarker Activity (AID 2284259). Conditions: primary human bronchial epithelial cells with fibroblasts. The gist of the method:
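MCP-1 ELISA readout taken 24 h after dosing in the BF4T system (bronchial epithelial cells plus dermal fibroblasts). Parallel SRB total-protein staining flagged cytotoxicity; DMSO served as baseline, positive fitting direction.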

Assay [18] can be described thus: CCTE_Mundy_HCI_hNP1_Casp3_7: CCTE's Caspase-Glo 3/7 Assay in human neuroprogenitor cells for Apoptosis, Mundy Lab (AID 2284240). The gist of the method:
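Apoptosis is scored by activated caspase-3/7 luminescence in WA09-derived neural progenitor cells, measured 26.5 h after chemical dosing. Values represent gain of signal relative to DMSO vehicle.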

A short description of assay [19]: CCTE_Mundy_HCI_hNP1_CellTiter: CCTE's Cell Titer-Glo 2 Assay in human neuroprogenitor cells for Viability, Mundy Lab (AID 2284241; active means hit-call score of the fitted dose curve at least 0.9, where 1 is the maximum). The gist of the method:
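Human neural progenitor cells (hNP1, WA09-derived) were plated on poly-L-ornithine/laminin and grown 40 to 44 hours at 37 °C, 5% CO2 before chemical addition. Twenty-four hours later, ATP was measured by CellTiter-Glo luminescence; loss of signal versus DMSO indicates reduced viability.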
On the technique in general: ATP-based viability assays read luminescence as a measure of living cells.

SMILES strings stand for the structures. Where “and” joins values, the source holds several entries; their conditions need not be identical. Identical values can stand only once. Records with an inconclusive call do not appear. More than one record can exist for a structure, and the calls need not agree. Calls of active or inactive are those of the source. How the source made its calls, unless noted: active means hit-call score of the fitted dose curve at least 0.9, where 1 is the maximum; inactive means score below 0.9.

A word on the AC50: it is the midpoint of the concentration-response curve, whichever way the signal moves.

For the compound `CC(C)(C)c1ccccc1OP(=O)(Oc1ccccc1)Oc1ccccc1`, the AC50 is 17.5 µM (active) in assay [1]; 28.3 µM (active) in assay [2]; 3.09 µM (active) in [3]; 29 µM (active) in assay [4]; 20 µM (active) in [5]; 28.2 µM (active) in [6]. In assay [8], the AC50 is 20 µM (active). Moreover, in assay [7], the outcome was inactive.

Turning to `OCC(F)(F)OC(F)(F)C(F)(F)OC(F)(F)C(F)(F)OC(F)(F)CO`, the outcome in assay [2], in assay [6], in [7], in [9], in assay [10] and in assay [11] was inactive. Moreover, the outcome in [13] is “inactive”; in assay [14], “inactive”; in assay [15] it was “inactive”; in assay [8], “inactive”; with CD69, CD69 (gene 969), “inactive”; in assay [16], “inactive”. Also, the AC50 in [4] is 22.8 µM (active) and 20.7 µM (active); in [5], 20.5 µM (active) and 30 µM (active); in assay [12], 23 µM (active) and 22.1 µM (active); in assay [14], 7.09 µM (active); in [17] it was 17.9 µM (active) and 22.2 µM (active).

For the compound `C=CC(=O)OCC(CC)(COC(=O)C=C)COC(=O)C=C`, the AC50 was 4.69 µM (active) in [2]; 1.87 µM (active) in [4]; 2.93 µM (active) in assay [5]; 2.34 µM (active) in assay [6]; 2.87 µM (active) in [7]; 2.7 µM (active) in assay [8].

Regarding `FC(F)(F)C(F)(C(F)(F)F)C(F)(F)C(F)(F)CC1CO1` (stereo not given), the result in assay [2], in [18], in assay [19], in assay [4], in assay [5] and in [6] was inactive. The result in assay [7], in assay [9], in assay [10], in assay [11], in assay [12] and in [13] was inactive. The outcome is “inactive” in assay [14]; “inactive” in assay [15]; “inactive” in [8]; “inactive” in the assay with CD69, CD69 (gene 969); “inactive” in assay [16]; “inactive” in [17].

For the compound `CCOP(=S)(OCC)SCSCC`, the result in assay [1], in [18] and in [19] was inactive. Moreover, the concentration at half-maximal activity (AC50) in [3] was 78.4 µM (active).

In the case of `O=C(O)C(F)(OC(F)(F)C(F)(F)C(F)(F)F)C(F)(F)F` (stereo not given), the compound was called inactive in assay [1], in [2], in assay [18], in assay [19], in assay [4] and in assay [5]. In addition, the result in assay [6], in [7], in [9], in assay [10], in assay [11] and in assay [12] was inactive. The outcome in assay [13] was “inactive”; in assay [14], “inactive”; in assay [15], “inactive”; in [8], “inactive”; with CD69, CD69 (gene 969), “inactive”; in [16], “inactive”. Also, the result in [17] was inactive. Moreover, in assay [3], the half-maximal activity concentration (AC50) was 6.27 µM (active).

For the compound `COC(=O)C(F)(F)C(F)(F)OC(F)(C(F)(F)F)C(F)(F)OC(F)=C(F)F` (stereo not given), the outcome in [2], in assay [4], in [5], in [6], in [7] and in [9] was inactive. For the same compound, the result in assay [10], in assay [11], in [13], in [14], in assay [15] and in assay [8] was inactive. The outcome with CD69, CD69 (gene 969) is “inactive”; in assay [16] it was “inactive”; in assay [17], “inactive”. Besides, the AC50 was 4.67 µM (active) and 5.4 µM (active) in [12]; 5.24 µM (active) in assay [17].
